15 compounds from PubChem BioAssay (Tox21) can be followed below.

Records with an inconclusive call do not appear. Activity calls are given as the source filed them. Calls follow the shape of the dose curve; as a rule, active = well fitted cell-killing curve with a large enough effect in the repeat runs; inconclusive = weak or mixed curves, or effect the other way; inactive = flat fitted curve, though single readings scatter.
% is scaled to controls: 0 for no effect and ±100 for the full control effect; potency is read from the fitted curve at half-maximal effect.

The experiment is described as follows: qHTS assay to identify small molecule antagonists of the androgen receptor (AR) signaling pathway using the MDA cell line - cell viability counter screen (AID 743041; also: nearly all actives have a fitted effect of over 45% in size). Conditions: MDA-kb2 viability, CellTiter-Fluor, 16 h, cells co-treated with R1881 androgen agonist; series mostly up to 70.3 µM; viability change, negative = cytotoxic: at the top concentration. The procedure, abridged:
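MDA-kb2 AR-luc human breast carcinoma cells (MMTV-luciferase, AR/GR responsive) were treated with compounds plus R1881 agonist for 16 h at 37 °C. Viability was read as CellTiter-Fluor fluorescence in the same wells as the reporter assay.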
Consider `CCCCC(CC)COC(=O)COc1ccc(Cl)cc1Cl` (stereo not given), for which the “viability change, negative = cytotoxic” value is -2.84% [at 95 µM] (inactive).
Consider `CN(C)c1ccc(/C=C/c2ccc([N+](=O)[O-])cc2)cc1`, for which the viability change, negative = cytotoxic was -4.28% [at 8.47 µM] (inactive).
The same measure, in the same setting: the value for `NCC(=O)CCC(=O)O` was 2.04% (inactive).
As for `CCOc1ccc(N=Nc2ccc(/C=C/c3ccc(N=Nc4ccc(OCC)cc4)cc3S(=O)(=O)O)c(S(=O)(=O)O)c2)cc1`, the Potency was 53.6 µM (active).
Regarding `CNC(=O)CN(CCN(CCN(CC(=O)[O-])CC(=O)NC)CC(=O)[O-])CC(=O)[O-].O.[Gd+3]`, the Potency entry was “inactive”.
`CCCCNc1ccc(C(=O)OCCOCCOCCOCCOCCOCCOCCOCCOCCOC)cc1`: the “viability change, negative = cytotoxic” value is 4.33% [at 32.5 µM] (inactive).
As to `CN(C)C(=O)NC1(c2ccccc2)CCN(CC[C@@]2(c3ccc(F)c(F)c3)CN(C(=O)c3ccccc3)CCO2)CC1`, the “viability change, negative = cytotoxic” value is 0.145% (inactive).
Regarding `CCCCCCCCCCO[C@@H]1O[C@H](CO)[C@@H](O)[C@H](O)[C@H]1O`, the “viability change, negative = cytotoxic” value is -0.0351% (inactive).
Regarding `CC(C)(CO)[N+](=O)[O-]`, the “viability change, negative = cytotoxic” value is -1.46% (inactive).
Still for that read-out and setting: to `O=C(O)c1ccco1` belongs 11% (inactive).
Turning to `N=c1ccn2c(n1)O[C@H]1[C@H](O)[C@@H](CO)O[C@H]12`, the Potency result is “inactive”.
For `CCCNCC(O)COc1ccccc1C(=O)CCc1ccccc1` (stereo not given), the “viability change, negative = cytotoxic” value was 0.977% (inactive).
The same measure, in the same setting: to `CCCCCCCCCOS(=O)(=O)O` belongs -0.0732% (inactive); to `COc1ccc(-c2nc3ccc(C4=NNC(=O)CC4C)cc3[nH]2)cc1` (stereo not given), -23.9% (inactive).
Still for that read-out and setting: the value for `C=C(C)C(=O)OCCOCC` was -0.482% [at 95 µM] (inactive).
